Most compounds without a hit are left out; they make up all but 19% or so of the library.
TDP1 cell CPT: qHTS for Inhibitors of human tyrosyl-DNA phosphodiesterase 1 (TDP1): qHTS in cells in presence of CPT; chicken DT40 Tdp1-/-;hTDP1 cells + 20 nM CPT, ATP luminescence, 48 h; Potency, µM (titrated, usually from 46.2 µM), usual class: inhibitors; 420,000 compounds, 12% hits; AID 686979, 2013; further: nearly all actives have a fitted effect of over 55% in size
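Chicken DT40 Tdp1-/- cells stably complemented with human TDP1 were seeded at 400 cells/well in medium containing 20 nM camptothecin, exposed to pin-transferred compounds, and grown at 37 °C for at least 48 hr. Viability was read as ATP luminescence.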
IL-1B inflam inh: qHTS for Inhibitors of Inflammasome Signaling: IL-1-beta AlphaLISA Primary Screen. AID 743279, 2014. 360,000 compounds, 4.7% hits. activity change, % at 57.5 µM. THP-1 LPS/ATP IL-1B secretion, AlphaLISA, 16 h; hits give low values; in the data active means activity change below about -50%; inconclusive means mostly about -30% to -49%
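THP-1 cells pretreated 1 hr with compounds (up to 57.5 uM final), then stimulated with LPS (250 ng/mL final) plus ATP (1.25 mM final); secreted IL-1B measured by AlphaLISA after 16 hr, decreased signal indicating inhibition.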
uPA surface inh: qHTS for Inhibitors of Cell Surface uPA Generation | 330,000 compounds, 0.31% hits | Potency, µM (series often up to 38.3 µM), usual class: inhibitors | AID 540303, 2011 | cell surface uPA generation assay, qHTS; active means well fitted inhibition curve with a large enough effect; inconclusive means small, poorly fitted or top-dose-only effect; inactive means no such curve, though single readings can be large or run the other way; tested in mouse RAW 264.7 cells; further: nearly all actives have a fitted effect of over 55% in size
HT1080 IDH1KD tx: qHTS for induction of synthetic lethality in tumor cells producing 2HG: qHTS for the HT-1080-IDH1KD cell line. HT-1080 IDH1 knockdown viability, ATP luminescence, 48 h. AID 686971, 2013. Potency, µM (doses to about 46.1 µM), hits mostly cytotoxic. 360,000 compounds, 2% hits
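CellTiter-Glo luminescence after 48 h compound exposure at 37 degrees C of IDH1-knockdown HT-1080 cells in 5% FBS RPMI. %Activity scaled between DMSO wells and cell-free media wells, with curves fitted and assigned curve classes.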
HT1080-NT tox: qHTS for induction of synthetic lethality in tumor cells producing 2HG: qHTS for the HT-1080-NT fibrosarcoma cell line. HT-1080-NT fibrosarcoma viability, CellTiter-Glo ATP luminescence, 48 h. Potency, µM (titrated, usually from 46.1 µM), usual class: cytotoxic. 360,000 compounds, 1.6% hits;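 further: NT is the 2HG producing partner of a matched IDH1 knockdown line; nearly all actives have a fitted effect of over 55% in size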
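HT-1080-NT; 750 cells/well; 5% FBS RPMI; 48 h compound, 37 degrees C; CellTiter-Glo luminescence; curve fitting and curve-class assignment.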
TDP1 cell noCPT: qHTS for Inhibitors of human tyrosyl-DNA phosphodiesterase 1 (TDP1): qHTS in cells in absence of CPT. 420,000 compounds, 15% hits. AID 686978, 2013. DT40 Tdp1-/- hTDP1 cells, no CPT, ATP luminescence, 48 h. Potency, µM (series often up to 46.2 µM), usual class: inhibitors; further: nearly all actives have a fitted effect of over 55% in size
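Stably hTDP1-transfected Tdp1-null chicken DT40 cells were treated with library compounds minus camptothecin and grown for at least 48 hr at 37 °C, after which cellular ATP was quantified by luminescence.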
Large screens that a line does not name were inactive. Unless noted, the call rests on the fitted dose curve; in most records, active means well fitted curve in the direction sought with a large enough effect; inconclusive means small, poorly fitted or top-dose-only effect, or another doubt; inactive means no such curve, though single readings can be large; an effect the other way counts as inactive or inconclusive.

O=C(COC(=O)C12CC3CC(CC(Br)(C3)C1)C2)NCc1ccco1	none (no result: IL-1B inflam inh, uPA surface inh, HT1080 IDH1KD tx, HT1080-NT tox)
Cc1csc(=O)n1CCC(=O)N(C)Cc1c(F)cccc1Cl	TDP1 cell CPT inconclusive, TDP1 cell noCPT 16µM
CC(C)(C)NC(=O)C(c1ccc(O)cc1)N(Cc1ccco1)C(=O)CCC(=O)Nc1ccccn1 (configuration not stated)	none
CCCCc1cc(=O)oc2cc(OC(C)C(=O)NCC3CCC(C(=O)O)CC3)c(Cl)cc12 (configuration not stated)	none
CC(=O)Nc1ccc(/C=C2\C=C(C(O)c3ccc(NC(C)=O)cc3)c3ccccc32)cc1 (configuration not stated)	TDP1 cell CPT 20µM, TDP1 cell noCPT 10µM (no result: IL-1B inflam inh, uPA surface inh, HT1080 IDH1KD tx, HT1080-NT tox)
CC(C)(C)N1CC(C(=O)Nc2ccc(S(=O)(=O)N3CCCCC3)cc2)CC1=O (configuration not stated)	TDP1 cell CPT inconclusive, TDP1 cell noCPT 1.6µM
Cn1c(O)c(N=NC(=S)Nc2ccccc2F)c2cc(S(=O)(=O)N3CCOCC3)ccc21	TDP1 cell CPT 5.2µM, HT1080 IDH1KD tx inconclusive, TDP1 cell noCPT 5.8µM
CC(C)(C)c1ccc(-n2ncc3c2CCCC3NC(=O)CCC2=NNC(=O)CC2)cc1 (configuration not stated)	TDP1 cell CPT 9.2µM, TDP1 cell noCPT 3.3µM (no result: uPA surface inh)
COc1ccc(CN2CCC(n3cc(C(=O)N4CCCCC4)nn3)CC2)c(OC)c1	none (no result: IL-1B inflam inh, uPA surface inh, HT1080 IDH1KD tx, HT1080-NT tox)
Cc1ncoc1C(=O)NC1CC(C)(C)Cc2c1cnn2-c1ccccc1 (configuration not stated)	none
Cc1ccc(C(C)C)cc1NC(=O)Nc1ccc([N+](=O)[O-])cc1	TDP1 cell CPT 4.61µM, IL-1B inflam inh -52.2, TDP1 cell noCPT 3.66µM
COC(=O)C[C@H]1c2cc(C(F)(F)F)ccc2S(=O)(=O)N1C(C)C	TDP1 cell noCPT inconclusive (no result: IL-1B inflam inh, uPA surface inh, HT1080 IDH1KD tx, HT1080-NT tox)
Cn1c(NCc2c(O)ccc3ccccc23)nc2ccccc21	HT1080 IDH1KD tx inconclusive, TDP1 cell noCPT inconclusive
COc1ccc(C(=O)c2c(-c3cccc(C)c3)oc3ccc(N4CCOCC4)cc23)cn1	TDP1 cell CPT inconclusive, IL-1B inflam inh inconclusive, uPA surface inh inconclusive, TDP1 cell noCPT 14.6µM
O=S1(=O)NC(=NCc2ccco2)c2ccccc21	none
CCC(=O)N1CCc2cc(Br)cc(S(=O)(=O)CCC(=O)NCCc3ccccc3)c21	HT1080 IDH1KD tx inconclusive, HT1080-NT tox inconclusive, TDP1 cell noCPT inconclusive
O=C(NCc1cccnc1)C(=O)NCC(c1ccco1)N1CCN(c2ccc(F)cc2)CC1 (configuration not stated)	TDP1 cell CPT 23.1µM, TDP1 cell noCPT 16.4µM
NS(=O)(=O)c1cccc(NC(=O)COC(=O)/C(=C/c2cccs2)c2cccs2)c1	TDP1 cell CPT inconclusive, IL-1B inflam inh -93.2, TDP1 cell noCPT 23.1µM
COCc1ccc(CN2Cc3cc(Cl)ccc3OC(C)C2)o1 (configuration not stated)	none (no result: IL-1B inflam inh, uPA surface inh, HT1080 IDH1KD tx, HT1080-NT tox)
Cc1cccc(N2CCN(C(=O)c3ccc4ncsc4c3)CC2)c1C	TDP1 cell CPT 2.1µM, HT1080 IDH1KD tx 5.8µM, HT1080-NT tox 2.6µM, TDP1 cell noCPT 5.2µM
OC(C1=C/C(=C\c2ccncc2)c2ccccc21)c1ccncc1 (configuration not stated)	TDP1 cell CPT 11.2µM, TDP1 cell noCPT 11.2µM (no result: IL-1B inflam inh, uPA surface inh, HT1080 IDH1KD tx, HT1080-NT tox)
CCC(C(=O)NC1CCCC1)N(Cc1cccs1)C(=O)Cn1nnc(-c2ccc(OC)c(OC)c2)n1 (configuration not stated)	IL-1B inflam inh inconclusive, TDP1 cell noCPT inconclusive
Cc1nnc(SCc2ccc(Cl)cc2Cl)[nH]c1=O	none

High-throughput results deposited in PubChem by National Center for Advancing Translational Sciences (NCATS).
